{"source": "paper PMC8384837", "about": "“Expanding the binding specificity for RNA recognition by a PUF domain”", "assay_in_all_cases": "yeast three-hybrid, YBZ-1, SC-Leu-His + 0.5 mM 3-AT, 4 days", "settings_in_all_cases": "tags: N-Gal4 AD-HA kept; label: inside an RPR1-promoter hybrid RNA with tandem MS2 sites; ssRNA", "key": {"[1]": {"target": "PUM1 PUF domain R7-KQC (Homo sapiens, UniProt Q14671 828-1176, S1079K;N1080Q;E1083C)", "sequence (Q14671 828-1176 S1079K/N1080Q/E1083C)": "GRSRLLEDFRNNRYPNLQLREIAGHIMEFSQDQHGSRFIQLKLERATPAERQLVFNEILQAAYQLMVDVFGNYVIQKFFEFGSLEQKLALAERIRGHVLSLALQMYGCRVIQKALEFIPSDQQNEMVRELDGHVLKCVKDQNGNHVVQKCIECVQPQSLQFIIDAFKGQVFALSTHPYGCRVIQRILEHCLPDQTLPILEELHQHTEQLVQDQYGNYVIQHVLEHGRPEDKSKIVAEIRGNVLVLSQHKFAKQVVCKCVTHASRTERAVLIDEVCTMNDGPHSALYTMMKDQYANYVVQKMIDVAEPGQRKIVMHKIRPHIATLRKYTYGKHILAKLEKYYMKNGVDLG", "how_it_was_run": "(§1)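 Matching RNA elements and Pumilio-1 PUF domain libraries, randomized at the three base-contacting residues of every repeat, were co-expressed from a centromeric plasmid in strain YBZ-1 (LexA–MS2 coat fusion, HIS3 reporter). The repeat regions were PCR-amplified and Illumina-sequenced from cells grown four days on SC-Leu (input) or SC-Leu-His + 0.5 mM 3-AT (selection). The interaction score is the log change in variant frequency from input to selection. It is computed in log2, with a pseudocount of 1 for absent variants.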"}, "[2]": {"target": "PUM1 PUF domain R8-RFW (Homo sapiens, UniProt Q14671 828-1176, N1122R;Y1123F;Q1126W)", "sequence (Q14671 828-1176 N1122R/Y1123F/Q1126W)": "as the sequence (Q14671 828-1176 S1079K/N1080Q/E1083C) above, with K252S, Q253N, C256E, N295R, Y296F, Q299W counted along it", "how_it_was_run": "as §1"}, "[3]": {"target": "PUM1 PUF domain R8-QFK (Homo sapiens, UniProt Q14671 828-1176, N1122Q;Y1123F;Q1126K)", "sequence (Q14671 828-1176 N1122Q/Y1123F/Q1126K)": "as the sequence (Q14671 828-1176 S1079K/N1080Q/E1083C) above, with K252S, Q253N, C256E, N295Q, Y296F, Q299K counted along it", "how_it_was_run": "as §1"}, "[4]": {"target": "PUM1 PUF domain R2-LWH (Homo sapiens, UniProt Q14671 828-1176, N899L;Y900W;Q903H)", "sequence (Q14671 828-1176 N899L/Y900W/Q903H)": "as the sequence (Q14671 828-1176 S1079K/N1080Q/E1083C) above, with N72L, Y73W, Q76H, K252S, Q253N, C256E counted along it", "how_it_was_run": "as §1"}, "[5]": {"target": "PUM1 PUF domain R4-PFF (Homo sapiens, UniProt Q14671 828-1176, N971P;H972F;Q975F)", "sequence (Q14671 828-1176 N971P/H972F/Q975F)": "as the sequence (Q14671 828-1176 S1079K/N1080Q/E1083C) above, with N144P, H145F, Q148F, K252S, Q253N, C256E counted along it", "how_it_was_run": "as §1"}, "[6]": {"target": "PUM1 PUF domain R4-NRS (Homo sapiens, UniProt Q14671 828-1176, H972R;Q975S)", "sequence (Q14671 828-1176 H972R/Q975S)": "as the sequence (Q14671 828-1176 S1079K/N1080Q/E1083C) above, with H145R, Q148S, K252S, Q253N, C256E counted along it", "how_it_was_run": "as §1"}, "[7]": {"target": "PUM1 PUF domain R4-MPC (Homo sapiens, UniProt Q14671 828-1176, N971M;H972P;Q975C)", "sequence (Q14671 828-1176 N971M/H972P/Q975C)": "as the sequence (Q14671 828-1176 S1079K/N1080Q/E1083C) above, with N144M, H145P, Q148C, K252S, Q253N, C256E counted along it", "how_it_was_run": "as §1"}, "[8]": {"target": "PUM1 PUF domain R4-WST (Homo sapiens, UniProt Q14671 828-1176, N971W;H972S;Q975T)", "sequence (Q14671 828-1176 N971W/H972S/Q975T)": "as the sequence (Q14671 828-1176 S1079K/N1080Q/E1083C) above, with N144W, H145S, Q148T, K252S, Q253N, C256E counted along it", "how_it_was_run": "as §1"}, "[9]": {"target": "PUM1 PUF domain R5-GHL (Homo sapiens, UniProt Q14671 828-1176, C1007G;R1008H;Q1011L)", "sequence (Q14671 828-1176 C1007G/R1008H/Q1011L)": "as the sequence (Q14671 828-1176 S1079K/N1080Q/E1083C) above, with C180G, R181H, Q184L, K252S, Q253N, C256E counted along it", "how_it_was_run": "as §1"}, "[10]": {"target": "PUM1 PUF domain R1-RTT (Homo sapiens, UniProt Q14671 828-1176, S863R;R864T;Q867T)", "sequence (Q14671 828-1176 S863R/R864T/Q867T)": "as the sequence (Q14671 828-1176 S1079K/N1080Q/E1083C) above, with S36R, R37T, Q40T, K252S, Q253N, C256E counted along it", "how_it_was_run": "as §1"}}}
{"sequence": "GGCUAGAACUAGUGGAUCCCCCGGCGCCCGGCGGCUCGAGCCCGGGUAAGUCUAAAUAGUCUGCAUGCCGCCGGGCGCCAUGCCUGCAGGUCGACUCUAGAAAACAUG", "values": [{"measurement": "binding signal", "setting": "[1]", "result": "2.83 log2 enrichment (interaction score)"}]}
{"sequence": "GGCUAGAACUAGUGGAUCCCCCGGCGCCCGGCGGCUCGAGCCCGGGUAAGCGUAAAUAGUCUGCAUGCCGCCGGGCGCCAUGCCUGCAGGUCGACUCUAGAAAACAUG", "values": [{"measurement": "binding signal", "setting": "[2]", "result": "6.4 log2 enrichment (interaction score)"}, {"measurement": "binding signal", "setting": "[3]", "result": "4.17 log2 enrichment (interaction score)"}]}
{"sequence": "GGCUAGAACUAGUGGAUCCCCCGGCGCCCGGCGGCUCGAGCCCGGGUAAGUGUAAAAAGUCUGCAUGCCGCCGGGCGCCAUGCCUGCAGGUCGACUCUAGAAAACAUG", "values": [{"measurement": "binding signal", "setting": "[4]", "result": "7.08 log2 enrichment (interaction score)"}]}
{"sequence": "GGCUAGAACUAGUGGAUCCCCCGGCGCCCGGCGGCUCGAGCCCGGGUAAGUGUACAUAGUCUGCAUGCCGCCGGGCGCCAUGCCUGCAGGUCGACUCUAGAAAACAUG", "values": [{"measurement": "binding signal", "setting": "[5]", "result": "3.52 log2 enrichment (interaction score)"}]}
{"sequence": "GGCUAGAACUAGUGGAUCCCCCGGCGCCCGGCGGCUCGAGCCCGGGUAAGUGUAUAUAGUCUGCAUGCCGCCGGGCGCCAUGCCUGCAGGUCGACUCUAGAAAACAUG", "values": [{"measurement": "binding signal", "setting": "[6]", "result": "2.58 log2 enrichment (interaction score)"}, {"measurement": "binding signal", "setting": "[7]", "result": "3.15 log2 enrichment (interaction score)"}, {"measurement": "binding signal", "setting": "[8]", "result": "2.45 log2 enrichment (interaction score)"}, {"measurement": "binding signal", "setting": "[5]", "result": "7.66 log2 enrichment (interaction score)"}]}
{"sequence": "GGCUAGAACUAGUGGAUCCCCCGGCGCCCGGCGGCUCGAGCCCGGGUAAGUGUGAAUAGUCUGCAUGCCGCCGGGCGCCAUGCCUGCAGGUCGACUCUAGAAAACAUG", "values": [{"measurement": "binding signal", "setting": "[9]", "result": "2.8 log2 enrichment (interaction score)"}]}
{"sequence": "GGCUAGAACUAGUGGAUCCCCCGGCGCCCGGCGGCUCGAGCCCGGGUAAGUGUAAAUAGUCUGCAUGCCGCCGGGCGCCAUGCCUGCAGGUCGACUCUAGAAAACAUG", "values": [{"measurement": "binding signal", "setting": "[2]", "result": "4.68 log2 enrichment (interaction score)"}, {"measurement": "binding signal", "setting": "[4]", "result": "2.74 log2 enrichment (interaction score)"}, {"measurement": "binding signal", "setting": "[9]", "result": "4.22 log2 enrichment (interaction score)"}, {"measurement": "binding signal", "setting": "[8]", "result": "0.36 log2 enrichment (interaction score)"}, {"measurement": "binding signal", "setting": "[5]", "result": "5.26 log2 enrichment (interaction score)"}]}
{"sequence": "GGCUAGAACUAGUGGAUCCCCCGGCGCCCGGCGGCUCGAGCCCGGGUAAGUGUUAAUAGUCUGCAUGCCGCCGGGCGCCAUGCCUGCAGGUCGACUCUAGAAAACAUG", "values": [{"measurement": "binding signal", "setting": "[9]", "result": "3.73 log2 enrichment (interaction score)"}]}
{"sequence": "GGCUAGAACUAGUGGAUCCCCCGGCGCCCGGCGGCUCGAGCCCGGGUAAGUGUAAAUGGUCUGCAUGCCGCCGGGCGCCAUGCCUGCAGGUCGACUCUAGAAAACAUG", "values": [{"measurement": "binding signal", "setting": "[10]", "result": "3.14 log2 enrichment (interaction score)"}]}
